Assay results from the supplement of paper PMC11732987, “Enantioselective OTUD7B fragment discovery through chemoproteomics screening and high-throughput optimisation” (Communications Chemistry, 2025).

Tests used:
Test in all cases: log2 ratio of Biotin-Ahx-Ub-VS probe labelling (fragment/DMSO); higher = less target engagement (more negative = stronger competition), active = hit call of the paper (q ≤ 0.05, log2 ratio ≤ -1)
Conditions in all cases: compound concentration: 200 uM; treatment time: 3 h
OTUD6B = target: T1, OTUD6B (UniProt Q8N6M0)
T1 sequence (whole entry): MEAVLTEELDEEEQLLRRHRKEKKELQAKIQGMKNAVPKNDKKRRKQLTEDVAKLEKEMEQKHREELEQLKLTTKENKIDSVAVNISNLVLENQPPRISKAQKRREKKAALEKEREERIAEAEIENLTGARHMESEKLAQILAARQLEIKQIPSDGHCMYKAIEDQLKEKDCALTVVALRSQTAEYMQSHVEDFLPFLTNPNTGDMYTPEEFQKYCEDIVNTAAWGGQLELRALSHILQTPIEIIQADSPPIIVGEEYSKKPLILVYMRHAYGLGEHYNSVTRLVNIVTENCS
Method in brief: (§1)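 HEK293T lysate (495 µg per sample, in Tris/CHAPS/IGEPAL buffer with protease inhibitors) was exposed in triplicate for 3 h to fragment at 200 µM or to vehicle, then to Biotin-Ahx-Ub-VS at 0.5 µM final for 1 h. Labelled DUBs were enriched on NeutrAvidin, digested with LysC and trypsin, and analysed by diaPASEF LC-MS/MS. Spectronaut label-free quantities were normalised to the global median, and values are average log2 ratios of fragment over vehicle from an unpaired t-test. Only proteins with ≥2 unique peptides were used.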

OTUD7B = target: T2, OTUD7B (UniProt Q6GQQ9)
T2 sequence (whole entry): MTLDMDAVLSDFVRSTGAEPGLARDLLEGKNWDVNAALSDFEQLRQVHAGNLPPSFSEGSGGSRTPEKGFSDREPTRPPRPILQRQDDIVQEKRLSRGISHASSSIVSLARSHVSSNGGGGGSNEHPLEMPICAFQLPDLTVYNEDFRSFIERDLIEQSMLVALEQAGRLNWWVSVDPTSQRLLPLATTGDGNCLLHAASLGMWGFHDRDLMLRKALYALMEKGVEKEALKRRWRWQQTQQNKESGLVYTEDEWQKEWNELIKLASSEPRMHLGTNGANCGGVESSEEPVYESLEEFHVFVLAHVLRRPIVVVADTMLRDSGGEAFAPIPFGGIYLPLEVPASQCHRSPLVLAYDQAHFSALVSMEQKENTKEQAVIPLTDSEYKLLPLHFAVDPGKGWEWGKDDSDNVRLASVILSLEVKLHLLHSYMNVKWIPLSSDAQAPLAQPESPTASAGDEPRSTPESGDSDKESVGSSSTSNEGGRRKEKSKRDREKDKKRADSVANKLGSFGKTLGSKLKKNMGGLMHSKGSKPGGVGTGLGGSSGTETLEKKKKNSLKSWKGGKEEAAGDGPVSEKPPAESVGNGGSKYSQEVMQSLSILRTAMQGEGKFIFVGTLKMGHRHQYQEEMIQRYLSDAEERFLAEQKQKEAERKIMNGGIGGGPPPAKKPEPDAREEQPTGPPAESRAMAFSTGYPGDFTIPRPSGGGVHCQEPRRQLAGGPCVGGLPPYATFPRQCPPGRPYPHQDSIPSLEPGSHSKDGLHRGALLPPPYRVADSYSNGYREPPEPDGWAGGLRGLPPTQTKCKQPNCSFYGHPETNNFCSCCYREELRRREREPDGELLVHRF
Method in brief: as §1

PRPF8 = PRPF8 (UniProt Q6P2Q9)
Method in brief: as §1

PSMD7 = target: T3, PSMD7 (UniProt P51665)
T3 sequence (whole entry): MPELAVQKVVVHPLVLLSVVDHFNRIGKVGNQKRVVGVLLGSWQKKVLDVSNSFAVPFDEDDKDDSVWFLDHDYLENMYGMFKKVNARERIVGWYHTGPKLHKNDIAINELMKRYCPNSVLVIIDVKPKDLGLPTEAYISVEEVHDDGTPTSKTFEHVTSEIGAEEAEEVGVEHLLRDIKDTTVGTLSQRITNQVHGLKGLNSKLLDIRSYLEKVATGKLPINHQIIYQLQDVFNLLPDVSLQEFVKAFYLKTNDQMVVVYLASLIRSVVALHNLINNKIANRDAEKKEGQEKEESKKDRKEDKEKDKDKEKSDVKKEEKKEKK
Method in brief: as §1

UCHL1 = UCHL1 (UniProt P09936)
Sequence of UCHL1 (P09936 whole entry, looked up): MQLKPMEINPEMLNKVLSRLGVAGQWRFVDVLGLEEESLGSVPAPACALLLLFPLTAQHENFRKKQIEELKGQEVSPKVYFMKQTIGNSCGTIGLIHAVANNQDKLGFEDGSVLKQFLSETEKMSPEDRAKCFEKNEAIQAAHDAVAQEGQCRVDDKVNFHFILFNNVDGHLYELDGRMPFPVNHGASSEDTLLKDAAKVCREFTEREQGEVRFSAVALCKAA
Method in brief: as §1

UCHL3 = target: T4, UCHL3 (UniProt P15374)
T4 sequence (whole entry): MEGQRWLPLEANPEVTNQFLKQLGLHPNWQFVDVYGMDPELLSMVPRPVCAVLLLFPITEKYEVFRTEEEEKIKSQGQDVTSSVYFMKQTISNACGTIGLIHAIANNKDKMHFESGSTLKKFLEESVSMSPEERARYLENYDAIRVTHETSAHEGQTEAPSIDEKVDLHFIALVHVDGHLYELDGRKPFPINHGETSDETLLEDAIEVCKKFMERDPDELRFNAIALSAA
Method in brief: as §1

UCHL5 = target: T5, UCHL5 (UniProt Q9Y5K5)
T5 sequence (whole entry): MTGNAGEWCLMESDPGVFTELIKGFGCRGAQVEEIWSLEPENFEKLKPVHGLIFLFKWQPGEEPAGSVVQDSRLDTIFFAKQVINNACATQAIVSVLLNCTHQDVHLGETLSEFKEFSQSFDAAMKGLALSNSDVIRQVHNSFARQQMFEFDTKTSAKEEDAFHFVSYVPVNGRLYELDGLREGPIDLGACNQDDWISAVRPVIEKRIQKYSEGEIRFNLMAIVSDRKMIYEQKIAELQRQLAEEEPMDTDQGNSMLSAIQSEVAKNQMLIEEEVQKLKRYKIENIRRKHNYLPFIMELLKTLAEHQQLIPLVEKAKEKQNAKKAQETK
Method in brief: as §1

USP10 = USP10 (UniProt Q14694)
Sequence of USP10 (Q14694 whole entry): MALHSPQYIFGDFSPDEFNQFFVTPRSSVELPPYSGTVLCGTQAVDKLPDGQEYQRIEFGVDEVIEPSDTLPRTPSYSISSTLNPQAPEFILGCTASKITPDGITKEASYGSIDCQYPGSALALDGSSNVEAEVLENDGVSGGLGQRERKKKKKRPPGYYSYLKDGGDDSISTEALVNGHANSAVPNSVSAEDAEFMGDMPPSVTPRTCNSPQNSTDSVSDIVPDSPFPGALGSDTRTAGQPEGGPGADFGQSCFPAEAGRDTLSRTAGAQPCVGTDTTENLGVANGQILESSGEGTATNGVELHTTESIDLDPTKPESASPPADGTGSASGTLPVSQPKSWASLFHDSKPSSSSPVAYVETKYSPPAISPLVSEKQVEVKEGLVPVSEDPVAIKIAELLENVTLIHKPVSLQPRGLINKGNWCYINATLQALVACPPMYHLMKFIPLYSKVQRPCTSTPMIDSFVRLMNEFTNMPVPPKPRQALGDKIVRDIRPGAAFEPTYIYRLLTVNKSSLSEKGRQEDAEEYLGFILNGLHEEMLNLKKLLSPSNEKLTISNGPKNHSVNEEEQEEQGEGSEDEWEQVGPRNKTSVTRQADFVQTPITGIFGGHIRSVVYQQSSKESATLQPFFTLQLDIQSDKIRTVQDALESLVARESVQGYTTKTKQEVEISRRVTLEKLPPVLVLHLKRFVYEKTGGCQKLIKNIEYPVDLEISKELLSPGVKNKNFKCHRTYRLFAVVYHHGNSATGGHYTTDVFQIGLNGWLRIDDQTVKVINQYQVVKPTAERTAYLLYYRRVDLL
Method in brief: as §1

USP15 = target: T6, USP15 (UniProt Q9Y4E8)
T6 sequence (whole entry): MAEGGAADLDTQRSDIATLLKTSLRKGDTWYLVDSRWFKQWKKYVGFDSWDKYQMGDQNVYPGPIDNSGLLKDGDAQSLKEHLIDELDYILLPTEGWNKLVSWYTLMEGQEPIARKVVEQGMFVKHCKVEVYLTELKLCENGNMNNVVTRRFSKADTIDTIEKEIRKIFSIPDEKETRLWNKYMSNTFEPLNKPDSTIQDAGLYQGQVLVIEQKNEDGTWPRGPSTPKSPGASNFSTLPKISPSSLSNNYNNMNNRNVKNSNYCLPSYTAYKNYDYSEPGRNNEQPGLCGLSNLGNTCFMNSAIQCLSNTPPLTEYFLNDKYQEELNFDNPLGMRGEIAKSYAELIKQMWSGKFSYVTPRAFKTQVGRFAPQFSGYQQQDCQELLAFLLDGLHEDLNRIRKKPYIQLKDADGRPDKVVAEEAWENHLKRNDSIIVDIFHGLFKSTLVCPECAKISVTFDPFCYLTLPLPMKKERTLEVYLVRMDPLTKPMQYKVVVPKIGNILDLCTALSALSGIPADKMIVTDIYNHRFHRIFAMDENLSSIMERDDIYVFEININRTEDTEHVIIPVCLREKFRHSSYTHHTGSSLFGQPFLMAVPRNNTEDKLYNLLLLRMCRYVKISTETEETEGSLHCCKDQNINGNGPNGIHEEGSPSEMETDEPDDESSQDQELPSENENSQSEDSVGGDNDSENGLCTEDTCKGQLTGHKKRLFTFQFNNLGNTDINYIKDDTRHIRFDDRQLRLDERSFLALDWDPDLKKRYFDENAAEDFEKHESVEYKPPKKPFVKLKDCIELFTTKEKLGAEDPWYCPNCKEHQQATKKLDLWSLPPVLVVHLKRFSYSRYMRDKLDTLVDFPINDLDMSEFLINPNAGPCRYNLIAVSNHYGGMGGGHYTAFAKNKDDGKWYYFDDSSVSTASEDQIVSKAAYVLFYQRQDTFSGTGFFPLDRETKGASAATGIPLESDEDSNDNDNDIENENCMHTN
Method in brief: as §1

USP16 = USP16 (UniProt Q9Y5T5)
Sequence of USP16 (Q9Y5T5 whole entry, looked up): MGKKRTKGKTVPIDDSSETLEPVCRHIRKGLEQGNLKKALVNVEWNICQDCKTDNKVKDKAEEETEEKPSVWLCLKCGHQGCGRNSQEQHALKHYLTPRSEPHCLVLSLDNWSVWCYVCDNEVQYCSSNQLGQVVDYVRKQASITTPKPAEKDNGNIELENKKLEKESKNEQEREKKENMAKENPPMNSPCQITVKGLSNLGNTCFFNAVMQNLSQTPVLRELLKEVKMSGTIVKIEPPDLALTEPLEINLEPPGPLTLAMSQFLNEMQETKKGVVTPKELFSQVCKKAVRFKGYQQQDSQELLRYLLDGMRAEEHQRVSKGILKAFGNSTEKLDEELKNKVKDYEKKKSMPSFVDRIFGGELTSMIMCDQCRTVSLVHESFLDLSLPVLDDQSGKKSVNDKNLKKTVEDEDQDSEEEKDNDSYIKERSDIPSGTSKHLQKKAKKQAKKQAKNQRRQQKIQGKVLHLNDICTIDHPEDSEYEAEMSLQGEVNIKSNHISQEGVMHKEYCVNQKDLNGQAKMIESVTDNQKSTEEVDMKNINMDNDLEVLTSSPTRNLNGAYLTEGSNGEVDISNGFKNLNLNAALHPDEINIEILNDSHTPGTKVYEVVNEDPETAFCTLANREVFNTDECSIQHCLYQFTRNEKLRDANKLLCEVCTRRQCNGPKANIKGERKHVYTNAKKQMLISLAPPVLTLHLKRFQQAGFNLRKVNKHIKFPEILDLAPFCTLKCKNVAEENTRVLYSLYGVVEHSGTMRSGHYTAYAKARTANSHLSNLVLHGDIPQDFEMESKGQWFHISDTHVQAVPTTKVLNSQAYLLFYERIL
Method in brief: as §1

Measured: log2 ratio of Biotin-Ahx-Ub-VS probe labelling

O=C(CCl)N1CCN2C(=O)CCC2C1 (stereo not given)
inactive: OTUD6B -0.158 | OTUD7B -0.49 | PRPF8 -0.164 | PSMD7 -0.288 | UCHL3 0.118 | UCHL5 -0.0709 | USP10 -0.195 | USP15 -0.15 | USP16 0.00152
active: UCHL1 -1.64
